These results are taken from the supplement of paper PMC10338343.

± gives the standard deviation.

The test system of this experiment is EfPiwi piRISC loaded with L1MC piRNA (26 nt). Nature of the experiment: pre-steady-state target cleavage rate (min^-1); auxiliary factor: 500 nM Ephydatia muelleri Gtsf1; guide: L1MC piRNA 5'p-UAACUAAAUACUAUGCAAGCUGUAGG; MIWI and MILI are mouse PIWI proteins and EfPiwi is from a freshwater sponge; tags in brackets are library labels; higher = faster piRNA-guided slicing of the target. In outline: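 In HEPES–potassium acetate buffer at 33 °C, […] transcribed, DNA-blocked target RNA library was mixed with 1 nM active affinity-purified piRISC carrying one synthetic guide, with or without 500 nM GTSF1 partner protein, for 0–8 or 0–960 min. Uncleaved targets were sequenced and normalised to depth and to weakly complementary targets; three trials were pooled and k3 was capped at 0.0001 min^-1. The pre-steady-state cleavage rate followed from a burst-and-steady-state fit.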
For “UCCUGGAUGUCGAACGUUAGUAUUUUCAAA [g6:g13:cont:t1A]”, the “pre-steady-state target cleavage rate” value was less than 0.0001. With UCCUGGAUGAGCUUGCAUAGUAUUUCAGUUA the figure was 0.00264 ± 0.0023. With UCCUGCUACAGCUUGCAUAGUAUAAUGUAA the figure was 0.00248 ± 0.002.

Take UCCUCCUACACGAUGCAUAGUAUUUAGUUA: the “pre-steady-state target cleavage rate” value was 0.0593 ± 0.017.

In the case of UCCUGGAUGUCGAACGAUAGUAUUUAGUUA, the “pre-steady-state target cleavage rate” value is less than 0.0001. With UCCUGGAUGAGCUUGCAUAGUAUUUAGCUUA, the “pre-steady-state target cleavage rate” value turned out to be 0.00409 ± 0.0018. As for UCCUGGAUCAGCUUGCAUAGUAUUUAGGUA, the figure is 0.00436 ± 0.002. For UCCUGGAUGUCGAACCAUAGUAUUUGUUA, the “pre-steady-state target cleavage rate” value is less than 0.0001. Consider UCCUGCUACUGCUUGCAAAGUAUUUAGUUA, for which the “pre-steady-state target cleavage rate” value was 0.00588 ± 0.0023. With UCCUGGUACAGCUUCCAUAGUAUUUAGUUA the figure was 0.00258 ± 0.0017; with UCCUGGAUGUCGAACGUAUCUAUUAUCUUA, less than 0.0001; with UCCUGCUACAGCUUCCAUAGUAUAUAGUUA, 0.00251 ± 0.0024.

Consider “UCCUGGAUGUCGAACCAUAGUAUUUAGUUC [g2:g15:cont:t1C]”, for which the “pre-steady-state target cleavage rate” value was less than 0.0001. In the case of UCCUGCUAUCAGCUUGCAUAGUAUUUAGUUA, the “pre-steady-state target cleavage rate” value came out at 0.0613 ± 0.015.

Take UCCUGCUACAGCUUGCAUACUAUUUAGUAA: the “pre-steady-state target cleavage rate” value was 0.00476 ± 0.0026. As for UCCUGGUACAGCUUGCAUAGUAAAUAGUUA, the figure is 0.00642 ± 0.0025; as for UCCUGGAUCAGCAUGCAUAGUAUAUAGUUA, 0.00329 ± 0.0028. UCCUGCUACAGGUUGCAUAGUUUUUAGUUA: the “pre-steady-state target cleavage rate” value amounted to 0.00998 ± 0.0028.

In the case of UCCUGGUACACCUUGCAUAGUAAUUAGUUA, the “pre-steady-state target cleavage rate” value was found to be 0.00464 ± 0.0027. With UCCUGCUACAGCUUGCAAAGUAUUUAGUAA the figure was 0.00434 ± 0.0016; with UCCUGGAUGUCGAACGUAUGUUAUUUAGUUA, less than 0.0001. Consider UCCUGGUACAGCUUGCAUAGUAUUUAGUAA, for which the “pre-steady-state target cleavage rate” value turned out to be 0.0108 ± 0.0041.

As to UCCUGGAUCAGCUUGCAGAGUAUUUAGUUA, the “pre-steady-state target cleavage rate” value turned out to be 0.00715 ± 0.0022.
